rCAG binder = molecules binding r(CAG) RNA repeats; r(CAG) RNA repeat, TO-PRO-1 dye displacement fluorescence; inhibition, % at 3 µM; hit rate 1.3% among 370,000;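 active means inhibition above the plate cutoff, the mean of all test compounds on that plate plus 3 SD, cut at about 35% in these data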;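 further: 0% = DMSO alone and 100% = 100 µM mitoxantrone as full dye displacement; higher means more dye released from RNA so lower well fluorescence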
ADAM10 inh = ADAM10 inhibition, QFRET primary screen; O14672; recombinant ADAM10, EDANS/DABCYL FRET peptide cleavage, 3 h; inhibition, % at 7 µM; hit rate 0.62% among 370,000;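 active means inhibition above a per-campaign cutoff equal to the mean of compounds falling between control-based bounds plus 3 SD, cut at about 20% in these data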;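 further: 0% = DMSO wells while the 100% control is not disclosed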
MPTP block = permeability transition pore inhibition; isolated mouse mitochondria, Ca2+ swelling absorbance, 30 min; inhibition, % at 10 µM; hit rate 1.4% among 360,000; AID 602449;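 active means inhibition of 50% or more, scaled per plate between neutral and stimulator controls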;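 further: 0% = DMSO wells given calcium and 100% = 1 mM EGTA wells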
proKLK7 act = proKLK7 (human) activation, primary screen. hit rate 0.9% among 370,000. P49862. activation, % at 7 µM. purified proKLK7, EDANS-DABCYL substrate fluorescence; 100% is mature enzyme control, 0% vehicle. AID 652039;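 active means activation above the mean of all tested compounds plus 3 SD, computed per campaign excluding outliers beyond control limits, cut at about 13% in these data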
Pemphigus Ab inh = human desmoglein-3 autoantibody binding inhibition; P32926; DSG3-coupled beads, scFv-anti-DSG3-GFP binding, flow cytometry; stronger effect = lower value; binding (percent of control), % at 10 µM; hit rate 0.48% among 310,000; AID 588358;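 active means binding more than 3 SD below its plate's average and above zero; inconclusive means below that plate limit but binding exactly zero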;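 further: hits lower antibody fragment binding to DSG3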
Target sequence (P32926 whole entry, looked up, the tested form may be a part): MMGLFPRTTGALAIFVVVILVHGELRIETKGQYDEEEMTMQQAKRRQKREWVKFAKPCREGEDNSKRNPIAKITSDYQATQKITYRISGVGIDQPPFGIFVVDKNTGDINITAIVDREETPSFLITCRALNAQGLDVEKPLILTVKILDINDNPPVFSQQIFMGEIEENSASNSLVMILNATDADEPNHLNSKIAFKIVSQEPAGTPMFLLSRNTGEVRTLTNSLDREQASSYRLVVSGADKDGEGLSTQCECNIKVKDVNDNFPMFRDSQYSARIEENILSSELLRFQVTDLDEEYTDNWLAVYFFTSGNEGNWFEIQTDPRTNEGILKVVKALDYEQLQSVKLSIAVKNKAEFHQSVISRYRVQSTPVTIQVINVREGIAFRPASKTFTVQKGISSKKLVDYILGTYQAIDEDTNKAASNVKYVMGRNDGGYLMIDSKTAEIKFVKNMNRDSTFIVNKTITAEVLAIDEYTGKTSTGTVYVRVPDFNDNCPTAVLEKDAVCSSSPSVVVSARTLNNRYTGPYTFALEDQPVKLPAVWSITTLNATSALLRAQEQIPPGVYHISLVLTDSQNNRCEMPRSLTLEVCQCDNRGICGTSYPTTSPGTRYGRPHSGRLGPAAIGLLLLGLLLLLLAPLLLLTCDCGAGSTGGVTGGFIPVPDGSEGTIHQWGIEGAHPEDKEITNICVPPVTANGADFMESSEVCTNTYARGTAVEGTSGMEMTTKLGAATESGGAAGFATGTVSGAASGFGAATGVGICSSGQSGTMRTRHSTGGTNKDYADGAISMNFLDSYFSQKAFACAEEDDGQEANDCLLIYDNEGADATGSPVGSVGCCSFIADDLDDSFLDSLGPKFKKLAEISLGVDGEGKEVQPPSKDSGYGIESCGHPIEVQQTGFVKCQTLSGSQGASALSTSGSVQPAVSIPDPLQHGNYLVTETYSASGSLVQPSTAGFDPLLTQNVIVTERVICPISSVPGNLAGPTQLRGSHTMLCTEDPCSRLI
ADAM17 inh = ADAM17 inhibition, QFRET primary screen | recombinant ADAM17, EDANS/DABCYL FRET peptide cleavage | inhibition, % at 6.95 µM | hit rate 0.83% among 370,000 | AID 720648;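 active means inhibition above the mean of compounds lying between control limits plus 3 SD, set per campaign, cut at about 8.5% in these data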;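 further: 0% = DMSO-only wells as the low control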
KLK7 act conf = confirmation of human kallikrein-7 zymogen activators | hit rate 68% among 3,200 | shares compounds with proKLK7 act | activation, % at 7 µM | purified proKLK7, EDANS-DABCYL substrate fluorescence; scaled: vehicle 0, mature enzyme 100 | AID 686949;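 active means activation, as change over the incubation, above the mean of all tested compounds plus 3 SD, cut at about 13% in these data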
EDANS interfere = counter-screen for kallikrein-7 activators: EDANS-DABCYL optical interference; activation, % at 7 µM; EDANS-DABCYL substrate fluorescence interference, no enzyme, 4 h; solvent 0%, active enzyme control 100%; shares compounds with proKLK7 act; AID 686952; hit rate 80% among 3,200;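 active means activation above the all-compound mean plus 3 SD, ignoring values outside control-based bounds, cut at about 4.8% in these data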;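 further: value is the 4 h activation minus the activation read at time zero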
* marks the source's active call; other numbers are inactive results; i = inactive; ? = inconclusive; nt = no result shown. Only some compounds are listed: those with a hit (about 4.7% of all), similar ones and a draw of the others.

SMILES	rCAG binder	ADAM10 inh	MPTP block	proKLK7 act	Pemphigus Ab inh	ADAM17 inh	KLK7 act conf	EDANS interfere
CN(C(=O)COC(=O)c1ccccc1NCCO)C1CCS(=O)(=O)C1 (centres undefined)	-1	i	-4	14*	?	i	40*	42*
Cc1c(COC(=O)NC(C)C)c(COC(=O)NC(C)C)c2n1CS(=O)(=O)C2	2	-9	nt	0	nt	-2	nt	nt
O=C(O)Cc1ccc(NC(=O)c2ccc3c(c2)C(=O)N(Cc2ccco2)C3=O)cc1	19	-13	0	0	nt	0	nt	nt
Cc1ccc(CNC(=O)c2cc3c(C)nc4ccccc4c3o2)cc1	2	-10	46	0	109	-5	nt	nt
Cc1cc(=O)oc2cc(NC(=O)c3ccccc3Cl)ccc12	3	i	-1	13*	110	-417	12	12*
Brc1ccc(-c2ccc3c(n2)CCCN3Cc2ccccn2)cc1	9	-71	nt	-1	nt	-15	nt	nt
Cc1cc(C)nc(NS(=O)(=O)c2ccc(NC(=O)CN3C(=O)C4CC=CCC4C3=O)cc2)n1 (centres undefined)	3	-10	0	0	80	-7	nt	nt
CC(=O)N1CCc2c(sc(NC(=O)c3ccc([N+](=O)[O-])o3)c2C#N)C1	15	-7	3	1	87	-1	nt	nt
CC(=O)N1CCC(C(=O)N2c3ccccc3N=C(c3ccc(C(F)(F)F)cc3)C2C(=O)NC(C)(C)C)CC1 (centres undefined)	-3	-57	1	32*	nt	-15	-65	-66
COc1ccc2[nH]c(C(=O)O)c(CCN3C(=O)c4ccc(C(=O)O)cc4C3=O)c2c1	1	-9	-1	0	107	-4	nt	nt
COc1cc2c(cc1OC)-c1cc(OCc3cccnc3)nc(=O)n1CC2	-2	i	0	61*	151	i	63*	65*
O=c1ccc2ccc(O)cc2o1	-1	i	-1	51*	100	i	64*	70*
COc1ccc(-c2cc(C(F)F)n3ncc(C(=O)N4CCN(C)CC4)c3n2)cc1	-8	-462	2	15*	101	-151	-4	-13
N#CCSc1ccc2nc(-c3ccccc3)cn2n1	3	i	-2	16*	102	-349	32*	32*
N=c1c(C(=O)NCc2ccccc2)cc2c(=O)n3ccccc3nc2n1CCCN1CCOCC1	-1	i	-1	13*	94	-350	2	3
CC(=O)OCc1nc2ccccc2s1	-2	-3	-1	0	105	0	nt	nt
CCCCN(C)CCNC(=O)c1cc2cc3ccc(OC)cc3nc2o1	0	i	0	100*	101	i	54*	77*
CC(COc1ccc(C#N)cc1F)CN1CCC(C(O)(c2ccccc2)c2ccccc2)CC1 (centres undefined)	2	-1	nt	0	nt	-1	nt	nt
CCCc1c(-c2ccc(OC)cc2)ncn1CCc1ccccc1OC	0	-3	nt	0	nt	1	nt	nt
CC(=O)c1ccc(S(=O)(=O)N2CCN(C(=O)C(=O)c3cccc(C(F)(F)F)c3)CC2)cc1	1	-4	nt	0	nt	-5	nt	nt
COc1cc(CN2C[C@@H](CO)O[C@@H](n3cnc4c(NCc5ccco5)ncnc43)C2)cc(OC)c1OC	2	-12	-1	1	nt	-5	nt	nt
COc1ccccc1-c1c(C)oc2c(CN3CCN(CCO)CC3)c(O)ccc2c1=O	3	i	-2	72*	102	i	68*	75*
Cc1cccc(NC(=O)CN2C(=O)N/C(=C/c3ccc(C)o3)C2=O)c1	32	0	0	1	96	-4	nt	nt
c1cc(-c2ccc(N3CCOCC3)cc2)n2ccnc2c1	-1	i	0	79*	nt	i	47*	59*
O=C(CSc1nc2nc(-c3cccs3)cc(C(F)(F)F)c2c(=O)[nH]1)NCc1ccco1	26	i	-3	16*	102	i	-34	-23
CN(CC(=O)Nc1ccc(Cl)cc1)C(=O)CNC(=O)Cc1cccc2ccccc12	2	6	0	1	nt	1	nt	nt
Cc1c(Cl)cccc1N1C(=O)CC(N(O)c2ccccc2)C1=O (centres undefined)	2	-10	1	759*	98	-6	676*	671*
CCOC(=O)N1CCC(N(CCOC)C(=O)Nc2ccc(CC)cc2)CC1	-9	4	0	0	101	-2	nt	nt

Source: PubChem BioAssay
